Compound activity: PubChem, The Scripps Research Institute Molecular Screening Center
Sampled rows, rich in hits. Any-hit rate of the full collection: about 2.9%.
EBNA-1 inh: EBNA-1 DNA-binding inhibitors, primary screen, biochemical, fluorescence polarization; inhibition, % at 14.8 µM; actives 0.34% (n = 300,000); in the data active = inhibition above about 28%
PAFAH1B3 inh: PAFAH1B3 enzyme inhibitors, primary screen, biochemical, fluorescence polarization, human; Platelet-activating factor acetylhydrolase IB subunit alpha1 (Homo sapiens), Q15102; AID 492972, 2010; recombinant PAFAH1B3, FP-rhodamine probe; inhibition, % at 3.39 µM; actives 0.28% (n = 340,000);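 active = inhibition above the screen-wide average of all tested compounds plus 3 SD, cut at about 25% in these data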
rCAG binder: binders of r(CAG) RNA repeats, primary screen, biochemical, fluorescence; r(CAG) RNA repeat, TO-PRO-1 dye displacement fluorescence; inhibition, % at 3 µM; actives 1.3% (n = 370,000); AID 651821, 2012;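 active = inhibition above the plate cutoff, the mean of all test compounds on that plate plus 3 SD, cut at about 35% in these data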;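 also: higher means more dye released from RNA so lower well fluorescence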
PAFAH2 inh: PAFAH2 enzyme inhibitors, primary screen, biochemical, fluorescence polarization, human. Platelet-activating factor acetylhydrolase 2, cytoplasmic (Homo sapiens), Q99487. recombinant PAFAH2, FP-rhodamine activity probe. inhibition, % at 3.39 µM. actives 0.99% (n = 340,000);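 active = inhibition above the mean over all tested compounds plus 3 SD, cut at about 30% in these data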;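 also: inhibitors block probe labeling of enzyme so polarization drops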
ZTA DNA inh: ZTA (EBV) inhibition in EBNA-1 counter-screen. P03206. ZTA-DNA binding, fluorescence polarization. inhibition, % at 11 µM. actives 0.15% (n = 320,000); in the data active = inhibition above about 33%
Target sequence (P03206 whole entry, looked up): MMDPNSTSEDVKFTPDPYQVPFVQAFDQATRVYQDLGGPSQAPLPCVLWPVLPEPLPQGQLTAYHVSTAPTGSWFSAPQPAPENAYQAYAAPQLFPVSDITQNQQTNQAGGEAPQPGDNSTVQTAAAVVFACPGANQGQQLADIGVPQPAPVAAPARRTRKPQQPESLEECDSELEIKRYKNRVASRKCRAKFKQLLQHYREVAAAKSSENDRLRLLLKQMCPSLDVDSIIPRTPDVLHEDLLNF
PAFAH1B2 FP inh: PAFAH1B2 enzyme inhibitors, primary screen, biochemical, fluorescence polarization, human; actives 1.2% (n = 340,000); AID 492953, 2010; recombinant PAFAH1B2, FP-rhodamine activity probe; inhibition, % at 3.39 µM;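 active = inhibition above the mean of all tested compounds plus 3 SD, cut at about 24% in these data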
Target sequence (P68402 whole entry, looked up): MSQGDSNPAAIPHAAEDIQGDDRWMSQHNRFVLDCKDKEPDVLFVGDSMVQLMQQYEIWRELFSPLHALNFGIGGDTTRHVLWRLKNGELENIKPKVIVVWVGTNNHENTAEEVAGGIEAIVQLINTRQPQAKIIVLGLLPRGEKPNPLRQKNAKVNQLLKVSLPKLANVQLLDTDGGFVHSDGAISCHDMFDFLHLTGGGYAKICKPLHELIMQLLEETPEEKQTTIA
PAFAH2 confirm: PAFAH2 enzyme inhibitors, confirmation, biochemical, fluorescence polarization, human. shares compounds with PAFAH2 inh. recombinant PAFAH2, FP-rhodamine activity probe. inhibition, % at 3.39 µM. actives 65% (n = 2,300);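 active = mean inhibition over three repeats above a set limit taken from the earlier primary screen, cut at about 30% in these data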;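 also: inhibitor blocks binding of rhodamine activity probe so polarization falls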
Numbers stand for hits.

What do the screens show for `O=C(Cn1cc(SCc2ccc(F)cc2)c2ccccc21)N1CCOCC1`?
EBNA-1 inh: inactive; PAFAH1B3 inh: inactive; rCAG binder: inactive; PAFAH2 inh: inactive; ZTA DNA inh: inactive; PAFAH1B2 FP inh: inactive

How did Cc1cccc(C)c1N1CCN(C(=O)N2CCOCC2)CC1 do in these assays?
EBNA-1 inh: inactive; PAFAH1B3 inh: inactive; rCAG binder: inactive; PAFAH2 inh: 43.7; ZTA DNA inh: inactive; PAFAH1B2 FP inh: inactive; PAFAH2 confirm: 44.0

What do the screens show for `COc1cc(NC(=O)COC(=O)C=C(C)C)c(C)cc1[N+](=O)[O-]`?
EBNA-1 inh: inactive; PAFAH1B3 inh: inactive; rCAG binder: inactive; PAFAH2 inh: 61; ZTA DNA inh: inactive; PAFAH1B2 FP inh: inactive; PAFAH2 confirm: inactive

How did CCn1c(COc2cccc(C)c2C)nnc1SCC(=O)Nc1cc(C)on1 do in these assays?
EBNA-1 inh: inactive; rCAG binder: inactive; ZTA DNA inh: inactive

Results for COc1ccccc1-n1c(C)c2c(OC)cccc(=O)c2c1C ?
EBNA-1 inh: inactive; PAFAH1B3 inh: inactive; rCAG binder: inactive; PAFAH2 inh: 39; ZTA DNA inh: inactive; PAFAH1B2 FP inh: inactive; PAFAH2 confirm: 55

Results for O=C1c2ccccc2C(c2nnnn2Cc2ccccc2)N1Cc1cccs1 (stereo unspecified) ?
rCAG binder: inactive

What do the screens show for `O=C(COC(=O)c1ccc(Cl)nc1)NC1CCCCCC1`?
PAFAH1B3 inh: inactive; rCAG binder: inactive; PAFAH2 inh: inactive; ZTA DNA inh: inactive; PAFAH1B2 FP inh: inactive

Results for CCN(CC)S(=O)(=O)c1cccc(NC(=O)c2cccc(S(=O)(=O)N3CCCC3)c2)c1 ?
PAFAH1B3 inh: inactive; rCAG binder: inactive; PAFAH2 inh: inactive; ZTA DNA inh: inactive; PAFAH1B2 FP inh: inactive

Results for Cc1ccc(NC(=O)COC(=O)C2CC3C=CC2C3)cc1S(=O)(=O)N1CCCCC1 (stereo unspecified) ?
EBNA-1 inh: inactive; PAFAH1B3 inh: inactive; rCAG binder: inactive; PAFAH2 inh: 59.9; ZTA DNA inh: inactive; PAFAH1B2 FP inh: inactive; PAFAH2 confirm: 52.0

What do the screens show for `COc1cc(/C=C2\SC(=Nc3ccc(O)cc3)NC2=O)cc(OC)c1O`?
EBNA-1 inh: inactive; PAFAH1B3 inh: inactive; rCAG binder: inactive; PAFAH2 inh: inactive; ZTA DNA inh: inactive; PAFAH1B2 FP inh: inactive

What do the screens show for `O=c1oc(-c2ccccc2)nc2sc3c(c12)CCC3`?
EBNA-1 inh: inactive; PAFAH1B3 inh: inactive; rCAG binder: inactive; PAFAH2 inh: 72.5; ZTA DNA inh: inactive; PAFAH1B2 FP inh: inactive; PAFAH2 confirm: 74.4

What do the screens show for `COc1cccc(-c2cc(=O)c3cc(NC(=O)c4ccccc4)ccc3[nH]2)c1`?
EBNA-1 inh: inactive; PAFAH1B3 inh: inactive; rCAG binder: inactive; PAFAH2 inh: inactive; ZTA DNA inh: inactive; PAFAH1B2 FP inh: inactive

Results for CC(C)c1ccc(NC2CCCN(C(=O)c3cc(C(C)C)nc(N)n3)C2)cc1 (stereo unspecified) ?
EBNA-1 inh: inactive; PAFAH1B3 inh: inactive; rCAG binder: inactive; PAFAH2 inh: inactive; ZTA DNA inh: inactive; PAFAH1B2 FP inh: inactive

Results for CC(NC(=O)COC(=O)c1ccc2c(c1)OCCO2)c1ccccc1 (stereo unspecified) ?
PAFAH1B3 inh: inactive; rCAG binder: inactive; PAFAH2 inh: 63; PAFAH1B2 FP inh: inactive; PAFAH2 confirm: 61

What do the screens show for `COC(=O)[C@@]12C[C@@H](CC(=O)NCC3CCCCC3)C(=O)N(Cc3ccc4c(c3)OCO4)C1=CCC(C)(C)C2`?
rCAG binder: inactive

How did COc1ccc(S(=O)(=O)Nc2ccccc2Cl)cc1NC(C)=O do in these assays?
EBNA-1 inh: inactive; PAFAH1B3 inh: inactive; rCAG binder: inactive; PAFAH2 inh: inactive; ZTA DNA inh: inactive; PAFAH1B2 FP inh: inactive

Results for O=C(CCN1C(=O)S/C(=C\c2cccs2)C1=O)NC1=NCCS1 ?
EBNA-1 inh: inactive; PAFAH1B3 inh: inactive; rCAG binder: inactive; PAFAH2 inh: inactive; ZTA DNA inh: inactive; PAFAH1B2 FP inh: inactive

How did Cc1cc(NS(=O)(=O)c2ccc(NC(=O)c3ccc(Cl)cc3Cl)cc2)no1 do in these assays?
EBNA-1 inh: inactive; PAFAH1B3 inh: inactive; rCAG binder: inactive; PAFAH2 inh: inactive; ZTA DNA inh: inactive; PAFAH1B2 FP inh: inactive

What do the screens show for `CCOc1ncccc1C(=O)OCC(=O)Nc1cc(S(=O)(=O)N2CCCCC2)ccc1Cl`?
PAFAH1B3 inh: inactive; rCAG binder: inactive; PAFAH2 inh: 68; PAFAH1B2 FP inh: inactive; PAFAH2 confirm: 55

What do the screens show for `O=C(COC(=O)c1ccc(-n2cnnn2)cc1)Nc1cc(Cl)ccc1F`?
PAFAH1B3 inh: inactive; rCAG binder: inactive; PAFAH2 inh: 34.2; ZTA DNA inh: inactive; PAFAH1B2 FP inh: inactive; PAFAH2 confirm: inactive

Results for CCOC(=O)C1=NOC(C(C)=O)(C(=O)N2CCOCC2)C1 (stereo unspecified) ?
rCAG binder: inactive

How did O=C(O)CCCN1C(=O)/C(=C/c2ccc(-c3nc4ccccc4s3)o2)SC1=S do in these assays?
EBNA-1 inh: inactive; PAFAH1B3 inh: inactive; rCAG binder: inactive; PAFAH2 inh: 50.0; ZTA DNA inh: inactive; PAFAH1B2 FP inh: inactive; PAFAH2 confirm: 50.5

How did CCc1ccc(NC(=O)CSc2nc3ccccc3c(=O)n2CCCC(=O)NCCCN2CCOCC2)cc1 do in these assays?
EBNA-1 inh: inactive; PAFAH1B3 inh: inactive; rCAG binder: inactive; PAFAH2 inh: 196; ZTA DNA inh: inactive; PAFAH1B2 FP inh: inactive; PAFAH2 confirm: inactive

What do the screens show for `COc1ccc2c(c1)C(O)C(CO)C(C(=O)O)C2` (stereo unspecified)?
PAFAH1B3 inh: inactive; rCAG binder: inactive; PAFAH2 inh: inactive; PAFAH1B2 FP inh: inactive

How did Cc1ccc(-c2ccc(/C=N/NC(=O)Cc3nnc(N)s3)o2)cc1Cl do in these assays?
EBNA-1 inh: inactive; PAFAH1B3 inh: inactive; rCAG binder: inactive; PAFAH2 inh: 55; ZTA DNA inh: inactive; PAFAH1B2 FP inh: inactive; PAFAH2 confirm: inactive

Results for O=C(OCc1nc2ccccc2[nH]1)C12CC3CC(CC(C3)C1)C2 ?
EBNA-1 inh: inactive; PAFAH1B3 inh: inactive; rCAG binder: inactive; PAFAH2 inh: 56.7; ZTA DNA inh: inactive; PAFAH1B2 FP inh: inactive; PAFAH2 confirm: 49.3

Results for Cc1cc(NC(=O)COC(=O)c2cc3c(s2)CCC(C)C3)no1 (stereo unspecified) ?
EBNA-1 inh: inactive; PAFAH1B3 inh: inactive; rCAG binder: inactive; PAFAH2 inh: 30; ZTA DNA inh: inactive; PAFAH1B2 FP inh: inactive; PAFAH2 confirm: inactive

What do the screens show for `CSc1ccc(C(c2c(C)[nH][nH]c2=O)c2c(C)[nH][nH]c2=O)cc1`?
EBNA-1 inh: inactive; PAFAH1B3 inh: inactive; rCAG binder: inactive; PAFAH2 inh: inactive; ZTA DNA inh: inactive; PAFAH1B2 FP inh: inactive

What do the screens show for `CC1(C)CC(=NOC(=O)c2ccccc2)CC(C)(C)N1`?
EBNA-1 inh: inactive; PAFAH1B3 inh: inactive; PAFAH2 inh: inactive; ZTA DNA inh: inactive; PAFAH1B2 FP inh: inactive

Results for C[C@H](c1ccccc1)N1C[C@@H](COCc2ccccc2)Oc2cc(N3CC[C@@H](N(C)C)C3)ccc2S1(=O)=O ?
rCAG binder: inactive
